From PubChem BioAssay AID1159580 (chemical genetic matrix, 2015)
Where “and” joins values, the source holds several entries; their conditions need not be identical. Equal entries are not always repeated. About 2,000 (36%) of roughly 5,500 compounds were called active. Not shown: some 18% with an inconclusive outcome. No stated cut-off is given here; in the data, active means normalized growth mostly below about 0.91 (no sharp cut-off); inconclusive means no clear call, values can overlap the other calls; inactive means mostly above about 0.92. The list shows a part of the results.

Assay: chemical genetic growth profiling, strain panel (AID 1159580);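 further: tested at 20 µM; growth read once vehicle control cultures reached saturation at 30 °C; 1 = growth at the plate median or of vehicle wells; lower values mean less growth of the strain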
Conditions: S. cerevisiae deletion strains, growth OD

Measured: normalized growth

CCN(CC)CCNC(=O)c1cc(Br)c(N)cc1OC
inactive: locus YAL021C, strain ccr4, hits give low values 0.984 | locus YAL026C, strain drs2, hits give low values 0.997 | locus YAL030W, strain snc1, hits give low values 0.997 | locus YBL061C, strain skt5, hits give low values 0.992 | locus YBR009C, strain hhf1, hits give low values 1.02 | locus YBR021W, strain FUR4, hits give low values 1.03 | locus YBR023C, strain chs3, hits give low values 0.992 | locus YBR171W, strain sec66, hits give low values 0.983 | locus YBR229C, strain ROT2, hits give low values 0.957 | locus YBR231C, strain swc5, hits give low values 0.981 | locus YBR279W, strain paf1, hits give low values 0.991 | locus YCL011C, strain gbp2, hits give low values 0.978 | locus YCL016C, strain dcc1, hits give low values 0.992 | locus YCL029C, strain bik1, hits give low values 0.989 | locus YCL061C, strain MRC1, hits give low values 0.984 | locus YCL069W, strain vba3, hits give low values 0.987 | locus YCR088W, strain abp1, hits give low values 0.981 | locus YDL005C, strain med2, hits give low values 0.989 | locus YDL035C, strain GPR1, hits give low values 0.986 | locus YDL040C, strain nat1, hits give low values 1 | locus YDL074C, strain BRE1, hits give low values 0.947 | locus YDL101C, strain DUN1, hits give low values 0.976 | locus YDL134C, strain PPH21, hits give low values 1.01 | locus YDL185W, strain tfp1, hits give low values 0.983 | locus YDL192W, strain arf1, hits give low values 0.983 | locus YDR001C, strain nth1, hits give low values 0.979 | locus YDR069C, strain doa4, hits give low values 1.01 | locus YDR101C, strain arx1, hits give low values 0.979 | locus YDR137W, strain rgp1, hits give low values 1.04 | locus YDR159W, strain sac3, hits give low values 1 | locus YDR162C, strain NBP2, hits give low values 1 | locus YDR195W, strain ref2 0.967 | locus YDR297W, strain sur2, hits give low values 0.976 | locus YDR318W, strain mcm21, hits give low values 1 | locus YDR334W, strain swr1, hits give low values 0.954 | locus YDR335W, strain msn5, hits give low values 0.987 | locus YDR388W, hits give low values 0.989 | locus YDR392W, strain spt3, hits give low values 0.932 | locus YDR502C, strain sam2, hits give low values 0.983 | locus YEL003W, strain gim4, hits give low values 0.979 | locus YEL037C, strain rad23, hits give low values 0.985 | locus YEL061C, strain CIN8 (second series), hits give low values 0.982 | locus YEL061C, strain CIN8, hits give low values 0.978 | locus YER015W, strain faa2, hits give low values 0.986 | locus YER016W, strain bim1, hits give low values 0.997 | locus YER110C, hits give low values 0.978 | locus YER111C, strain swi4, hits give low values 1.01 | locus YER155C, strain BEM2 (second series), hits give low values 1 | locus YER155C, strain BEM2, hits give low values 1 | locus YER167W, strain BCK2, hits give low values 1.01 | locus YFR010W, strain ubp6, hits give low values 0.984 | locus YGL078C, strain dbp3, hits give low values 0.974 | locus YGL086W, strain mad1, hits give low values 0.98 | locus YGL167C, strain pmr1, hits give low values 0.98 | locus YGL173C, strain kem1, hits give low values 0.991 | locus YGL227W, strain vid30, hits give low values 0.995 | locus YGL240W, strain doc1, hits give low values 0.993 | locus YGL248W, strain PDE1, hits give low values 0.971 | locus YGL253W, strain hxk2, hits give low values 0.982 | locus YGR078C, strain PAC10, hits give low values 0.975 | locus YGR135W, strain pre9, hits give low values 1.04 | locus YGR252W, strain gcn5, hits give low values 1.02 | locus YHR013C, strain ard1, hits give low values 0.972 | locus YHR027C, strain rpn1, hits give low values 0.976 | locus YHR030C, strain SLT2, hits give low values 0.997 and 0.978 | locus YHR079C, strain IRE1 (second series), hits give low values 0.989 | locus YHR079C, strain IRE1, hits give low values 1 | locus YHR094C, strain hxt1, hits give low values 0.985 | locus YHR129C, strain ARP1, hits give low values 1 | locus YHR142W, strain chs7, hits give low values 0.97 | locus YHR200W, strain rpn10, hits give low values 0.994 | locus YIL066C, strain RNR3, hits give low values 0.965 | locus YIL073C, strain SPO22, hits give low values 1.04 | locus YIL125W, strain kgd1, hits give low values 0.985 | locus YIR030C, strain dcg1, hits give low values 0.986 | locus YJL092W, strain hpr5, hits give low values 0.973 | locus YJL095W, strain BCK1 (second series), hits give low values 0.99 | locus YJL095W, strain BCK1, hits give low values 0.962 and 0.993 | locus YJL115W, strain asf1, hits give low values 0.966 | locus YJL129C, strain trk1, hits give low values 0.99 | locus YJL134W, strain LCB3, hits give low values 0.994 | locus YJL154C, strain vps35, hits give low values 0.986 | locus YJL164C, strain tpk1, hits give low values 1.01 | locus YJL166W, strain qcr8, hits give low values 0.998 | locus YJL168C, strain set2, hits give low values 0.987 | locus YJL187C, strain SWE1 (second series), hits give low values 0.944 | locus YJL187C, strain SWE1, hits give low values 0.993
